We go through nine molecules from PubChem BioAssay.

The target in experiment [1] is Calcium-dependent protein kinase 1 (Plasmodium falciparum (isolate 3D7)) (UniProt P62344). The experiment can be described thus: PfCDPK1 kinase inhibitors, biochemical, TCAMS library (AID 1159585; cut-off not given, nearly all actives have IC50 up to about 0.98 µM;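 also: inhibitors leave more ATP so luminescence rises with inhibition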). The following applies: recombinant PfCDPK1, Kinase-Glo ATP depletion luminescence. Background: Kinase-Glo measures the ATP left after a reaction by luminescence.
Sequence of Calcium-dependent protein kinase 1 (Plasmodium falciparum (isolate 3D7)) (P62344 whole entry, looked up): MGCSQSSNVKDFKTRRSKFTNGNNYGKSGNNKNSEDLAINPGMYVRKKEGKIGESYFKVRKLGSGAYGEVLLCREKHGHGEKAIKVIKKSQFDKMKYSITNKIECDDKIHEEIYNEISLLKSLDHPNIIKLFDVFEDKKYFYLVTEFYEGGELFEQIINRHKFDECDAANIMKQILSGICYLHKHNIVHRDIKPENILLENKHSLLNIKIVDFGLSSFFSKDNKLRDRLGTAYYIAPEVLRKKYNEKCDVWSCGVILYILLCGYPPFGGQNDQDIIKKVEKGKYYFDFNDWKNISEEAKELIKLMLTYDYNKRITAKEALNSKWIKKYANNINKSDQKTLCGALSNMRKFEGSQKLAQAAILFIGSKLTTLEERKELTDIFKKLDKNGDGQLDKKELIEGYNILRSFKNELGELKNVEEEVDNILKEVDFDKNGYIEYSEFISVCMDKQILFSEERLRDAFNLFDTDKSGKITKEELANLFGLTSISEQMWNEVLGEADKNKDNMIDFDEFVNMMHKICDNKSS
The target of experiment [2] is Plasmodium falciparum protein kinase 6 (PK6, PF3D7_1337100) (UniProt Q8IDW1). The experiment can be described thus: PfPK6 kinase inhibitors, biochemical, TCAMS library (AID 1159586). The conditions noted are these: recombinant PfPK6, Kinase-Glo ATP depletion luminescence.
Sequence of Plasmodium falciparum protein kinase 6 (PK6, PF3D7_1337100) (Q8IDW1 1-305): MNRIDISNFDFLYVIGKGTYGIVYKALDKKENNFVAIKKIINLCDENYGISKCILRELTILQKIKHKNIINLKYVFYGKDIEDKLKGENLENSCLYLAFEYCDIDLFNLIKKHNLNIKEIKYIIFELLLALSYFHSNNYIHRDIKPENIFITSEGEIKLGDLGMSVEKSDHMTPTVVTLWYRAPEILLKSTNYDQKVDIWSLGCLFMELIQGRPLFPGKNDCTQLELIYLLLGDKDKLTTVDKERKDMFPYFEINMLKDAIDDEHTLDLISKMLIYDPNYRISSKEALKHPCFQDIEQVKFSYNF
Experiment [3] has as its target Protein kinase 7 (PK7), Plasmodium falciparum 3D7 (PF3D7_0213400) (UniProt Q7YTF7). The experiment can be described thus: inhibition of Plasmodium PK7 catalytic activity – biochemical, TCAMS antimalarial set, Kinase-Glo luminescence (AID 1159587). The following applies: recombinant PfPK7, Kinase-Glo ATP depletion luminescence.
The target in experiment [4] is Calcium-dependent protein kinase 4 (Plasmodium falciparum (isolate 3D7)) (UniProt Q8IBS5). Put plainly: PfCDPK4 kinase inhibitors, biochemical, TCAMS library (AID 1159588; cut-off not given, nearly all actives have IC50 up to about 0.91 µM). The following applies: recombinant PfCDPK4, Kinase-Glo ATP depletion luminescence.
Sequence of Calcium-dependent protein kinase 4 (Plasmodium falciparum (isolate 3D7)) (Q8IBS5 whole entry, looked up): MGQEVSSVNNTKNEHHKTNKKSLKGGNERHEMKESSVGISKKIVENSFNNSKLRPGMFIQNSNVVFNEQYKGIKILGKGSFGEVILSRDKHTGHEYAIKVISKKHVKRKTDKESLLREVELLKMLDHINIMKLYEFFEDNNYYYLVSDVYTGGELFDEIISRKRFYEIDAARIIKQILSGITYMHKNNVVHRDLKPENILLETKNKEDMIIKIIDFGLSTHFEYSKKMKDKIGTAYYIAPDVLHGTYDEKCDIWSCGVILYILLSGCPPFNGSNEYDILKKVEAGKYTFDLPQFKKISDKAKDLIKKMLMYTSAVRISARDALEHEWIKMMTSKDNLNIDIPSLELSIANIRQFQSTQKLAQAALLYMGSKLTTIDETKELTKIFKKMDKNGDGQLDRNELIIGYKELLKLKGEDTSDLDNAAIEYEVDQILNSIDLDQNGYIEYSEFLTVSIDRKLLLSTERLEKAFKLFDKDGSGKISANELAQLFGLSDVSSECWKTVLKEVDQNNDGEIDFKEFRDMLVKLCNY
Experiment [5] can be described thus: antimalarial activity against Dd2 strain (AID 2302;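 active = growth inhibition above 50% at the single 2 µM test dose, taken to imply half-maximal potency below 2 µM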;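 also: 0% = DMSO untreated growth and 100% = chloroquine plus artemisinin killed control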). The following applies: P. falciparum Dd2 in RBCs, LDH growth readout, 72 h; at 2 µM; stronger effect = higher value.
A short description of experiment [6]: HepG2 cytotoxicity, primary screen, cytotoxicity control for P. falciparum antimalarial project, cell-based, ATP luminescence (AID 2303;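 active = inhibition above 50%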;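 also: 0% = DMSO wells and 100% = digitonin-killed cells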). The conditions noted are these: HepG2 viability, 24-48 h, at 10 µM, stronger effect = higher value.
In experiment [7] the target is L-lactate dehydrogenase (Plasmodium falciparum (isolate CDC / Honduras)) (UniProt Q27743). The experiment can be described thus: PfLDH activity inhibition – cell lysate, 3D7 strain, counter-screen for P. falciparum growth inhibition project (AID 2304).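 Also: 0% = vehicle and 100% = reference inhibitor.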 The conditions noted are these: P. falciparum 3D7 crude extract, LDH APAD/NBT absorbance; at 2 µM; stronger effect = higher value. A general note: Counterscreens check selectivity or assay interference.
Sequence of L-lactate dehydrogenase (Plasmodium falciparum (isolate CDC / Honduras)) (Q27743 whole entry, looked up): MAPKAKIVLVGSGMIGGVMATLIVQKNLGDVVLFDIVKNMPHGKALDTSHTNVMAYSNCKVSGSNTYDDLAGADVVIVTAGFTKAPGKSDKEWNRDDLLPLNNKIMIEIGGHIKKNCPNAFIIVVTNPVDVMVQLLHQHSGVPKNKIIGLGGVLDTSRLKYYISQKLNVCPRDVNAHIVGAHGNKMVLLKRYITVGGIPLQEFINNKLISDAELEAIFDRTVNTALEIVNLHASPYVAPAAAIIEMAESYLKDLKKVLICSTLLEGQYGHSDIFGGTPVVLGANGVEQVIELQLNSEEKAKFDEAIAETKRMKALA

Experiment [8] in a line: inhibition of 3D7 malaria parasite growth – strain 3D7 (AID 2306).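 Also: 0% = DMSO wells and 100% = chloroquine plus artemisinin control wells.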 The following applies: P. falciparum 3D7 erythrocytic growth, LDH absorbance, 72 h; at 2 µM; stronger effect = higher value.
Experiment [9] is described as follows: liver-stage malaria parasite growth inhibition, primary screen, cell-based, HepG2, luciferase luminescence, HepG2 viability (AID 624349; in the data active = parasite load remaining mostly below about 12%, no sharp cut-off; inactive = mostly above about 10%;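 also: 100% = mean of DMSO negative control wells on the same plate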). The following applies: P. berghei liver stage in HepG2, luciferase luminescence, concentration not given here; parasite load remaining: stronger effect = lower value; viability: measured here: HepG2 viability without parasites.
The nature of experiment [10]: growth inhibition of DIPG glioma cells, dose response, cell-based, SU-DIPG-XVII, MIPE5.0, CellTiter-Glo, qHTS (AID 1347060; cut-off not given, nearly all actives have AC50 up to about 26 µM). The conditions noted are these: SU-DIPG-XVII viability, CellTiter-Glo ATP luminescence. In general terms: ATP-based viability assays read luminescence as a measure of living cells.
Experiment [11] is described as follows: growth inhibition of DIPG glioma cells, dose response, cell-based, JHH-DIPG-1, MIPE4.0, CellTiter-Glo, qHTS (AID 1347062; cut-off not given, nearly all actives have AC50 up to about 27 µM). The conditions noted are these: JHH-DIPG-1 viability, CellTiter-Glo ATP luminescence.
The nature of experiment [12]: growth inhibition of DIPG glioma cells, dose response, cell-based, SU-DIPG-IV, MIPE4.0, CellTiter-Glo, qHTS (AID 1347063; cut-off not given, nearly all actives have AC50 up to about 30 µM;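 also: compound exposure lasted 48 hours before the viability readout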). The conditions noted are these: SU-DIPG-IV viability, CellTiter-Glo ATP luminescence.
Experiment [13] can be described thus: growth inhibition of DIPG glioma cells, dose response, cell-based, SU-DIPG-XIII, MIPE5.0, CellTiter-Glo, qHTS (AID 1347064; cut-off not given, nearly all actives have AC50 up to about 23 µM). The following applies: SU-DIPG-XIII viability, CellTiter-Glo ATP luminescence.
A short description of experiment [14]: viability loss in pontine glioma line – cell-based, SU-DIPG-XXV, MIPE5.0, CellTiter-Glo, qHTS, dose response (AID 1347065; cut-off not given, nearly all actives have AC50 up to about 26 µM;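 also: cells exposed to compound for 48 hours before ATP readout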). The conditions noted are these: CellTiter-Glo ATP luminescence.
Experiment [15] can be described thus: SU-DIPG-VI glioma cell viability, MIPE4.0 library, CellTiter-Glo luminescence, qHTS (AID 1347066; cut-off not given, nearly all actives have AC50 up to about 30 µM;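 also: cells exposed to compound for 48 hours before readout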). The conditions noted are these: CellTiter-Glo ATP luminescence.
The nature of experiment [16]: JHH-DIPG-1 glioma cell viability, MIPE5.0 library, CellTiter-Glo luminescence, qHTS (AID 1347067; cut-off not given, nearly all actives have AC50 up to about 26 µM;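 also: cells exposed to compound for 48 hours before readout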). The conditions noted are these: JHH-DIPG-1 glioma viability, CellTiter-Glo ATP luminescence.
The nature of experiment [17]: SU-DIPG-XXV glioma cell viability, MIPE5.0 library, qHTS (AID 1347068; cut-off not given, nearly all actives have IC50 up to about 30 µM).
Experiment [18] in a line: sensitizers of A549 cells to miR-34 induction, primary screen, imaging, A549 dox-inducible miR-34, nuclei and caspase counts (AID 1347080;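 active = compounds whose cell count with miR-34 switched on is under 0.7 times the count with it off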). The following applies: A549 miR-34 inducible, Hoechst nuclei count, 48 h.
Experiment [19] in a line: survival rescue of mitochondrial mutant cells in low glucose, primary screen, MELAS cybrids, Rieske KO mouse fibroblasts, CellTiter-Glo (AID 1508586;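 active = mean z-score across replicates of 1.96 or higher in either the MELAS or the Rieske mutant cell line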;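 also: z relative to plate mean and SD of compound and empty wells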).
For experiment [20], the target named is NAD(+) hydrolase SARM1 (Homo sapiens) (UniProt Q6SZW1). Put plainly: SARM1 TIR NADase inhibitors, cell lysate, NAD-Glo luminescence (AID 1508614;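 active = compound whose remaining NAD level is above about 45 nM, limit read from the data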;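 also: higher remaining NAD means stronger inhibition of SARM1 NADase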). The following applies: SAM-TIR HEK293T lysate NADase, at 1 µM, stronger effect = higher value.
Sequence of NAD(+) hydrolase SARM1 (Homo sapiens) (Q6SZW1 whole entry, looked up, the tested form may be a part): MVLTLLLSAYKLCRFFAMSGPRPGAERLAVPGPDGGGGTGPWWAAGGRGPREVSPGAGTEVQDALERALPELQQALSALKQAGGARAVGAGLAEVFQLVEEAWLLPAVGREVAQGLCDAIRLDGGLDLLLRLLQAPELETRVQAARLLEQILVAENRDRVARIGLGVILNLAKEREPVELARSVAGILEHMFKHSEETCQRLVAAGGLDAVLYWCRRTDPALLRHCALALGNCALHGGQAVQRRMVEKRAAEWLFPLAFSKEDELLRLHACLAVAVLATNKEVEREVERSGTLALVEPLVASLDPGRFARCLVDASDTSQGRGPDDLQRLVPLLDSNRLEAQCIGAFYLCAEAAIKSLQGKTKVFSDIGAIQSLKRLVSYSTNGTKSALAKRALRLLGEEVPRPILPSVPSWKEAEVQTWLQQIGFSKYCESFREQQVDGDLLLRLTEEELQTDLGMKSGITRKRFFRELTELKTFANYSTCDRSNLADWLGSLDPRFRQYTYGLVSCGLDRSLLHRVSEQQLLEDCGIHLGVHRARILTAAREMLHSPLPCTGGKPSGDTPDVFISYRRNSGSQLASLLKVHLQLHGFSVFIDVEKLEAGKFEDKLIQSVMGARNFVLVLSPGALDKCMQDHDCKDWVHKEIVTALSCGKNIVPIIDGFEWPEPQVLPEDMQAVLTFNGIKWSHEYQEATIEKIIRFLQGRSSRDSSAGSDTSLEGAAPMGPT
In experiment [21] the target is Mitogen-activated protein kinase 7 (Homo sapiens) (UniProt Q13164). The experiment can be described thus: ERK5 transactivation activators in reporter cells, primary screen, cell-based, HTS (AID 1508626;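 active = luciferase signal above three times the same-plate solvent-only control wells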;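 also: luciferase driven by Gal4-ERK5 fusion binding five Gal4 sites before minimal TATA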). The following applies: HeLa Gal4-ERK5 transactivation, 18 h, at 5 µM, stronger effect = higher value.
Sequence of Mitogen-activated protein kinase 7 (Homo sapiens) (Q13164 whole entry, looked up, the tested form may be a part): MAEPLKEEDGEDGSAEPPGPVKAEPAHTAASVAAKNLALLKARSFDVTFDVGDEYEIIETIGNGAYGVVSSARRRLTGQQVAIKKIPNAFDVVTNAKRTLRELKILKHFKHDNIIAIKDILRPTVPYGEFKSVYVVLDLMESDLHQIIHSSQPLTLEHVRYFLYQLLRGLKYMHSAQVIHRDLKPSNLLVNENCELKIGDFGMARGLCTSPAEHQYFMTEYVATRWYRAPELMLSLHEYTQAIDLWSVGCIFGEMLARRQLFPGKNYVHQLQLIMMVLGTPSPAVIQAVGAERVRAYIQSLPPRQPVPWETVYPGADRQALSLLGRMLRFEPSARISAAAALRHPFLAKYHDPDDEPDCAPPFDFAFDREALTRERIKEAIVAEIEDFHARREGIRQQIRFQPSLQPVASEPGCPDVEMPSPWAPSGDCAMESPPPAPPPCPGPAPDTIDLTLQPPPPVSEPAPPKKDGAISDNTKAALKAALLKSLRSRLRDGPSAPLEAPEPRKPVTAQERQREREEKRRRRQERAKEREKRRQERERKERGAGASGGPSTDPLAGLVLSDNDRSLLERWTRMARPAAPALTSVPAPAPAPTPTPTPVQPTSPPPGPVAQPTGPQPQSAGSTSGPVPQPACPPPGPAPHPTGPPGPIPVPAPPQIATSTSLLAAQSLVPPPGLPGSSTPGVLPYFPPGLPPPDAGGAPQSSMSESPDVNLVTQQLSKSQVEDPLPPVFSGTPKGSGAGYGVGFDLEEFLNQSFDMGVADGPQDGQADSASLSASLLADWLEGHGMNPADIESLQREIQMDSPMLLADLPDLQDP
Experiment [22] can be described thus: viability rescue of complex I mutant cybrids, primary screen, cell-based, galactose medium, ATP luminescence (AID 1645843;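 active = z-score of at least 1.8 in each of two replicates, scored against plate mean and spread of sample wells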;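 also: positive z means more ATP and so rescue of galactose-driven cybrid death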). The conditions noted are these: complex I mutant cybrid cells, 72 h, stronger effect = higher value.

The structures appear in SMILES notation. Values joined by “and” are separate entries in the source; they are usually repeats but may differ in a detail not shown here. Equal entries are not always repeated. Results filed as inconclusive are left out. For some assays here: Potency and affinity values are given separately. Some compounds were tested as several samples or in several runs, with calls that do not always agree. Active and inactive are the calls of the source. Unless noted, no rule for the calls is given here.

In general, inhibition refers to the change of the read-out against control, counted positive when it falls. One may read the viability as a read-out of living cells in per cent, often relative to untreated cells.

Sequence of Protein kinase 7 (PK7), Plasmodium falciparum 3D7 (PF3D7_0213400) (Q7YTF7 1-343): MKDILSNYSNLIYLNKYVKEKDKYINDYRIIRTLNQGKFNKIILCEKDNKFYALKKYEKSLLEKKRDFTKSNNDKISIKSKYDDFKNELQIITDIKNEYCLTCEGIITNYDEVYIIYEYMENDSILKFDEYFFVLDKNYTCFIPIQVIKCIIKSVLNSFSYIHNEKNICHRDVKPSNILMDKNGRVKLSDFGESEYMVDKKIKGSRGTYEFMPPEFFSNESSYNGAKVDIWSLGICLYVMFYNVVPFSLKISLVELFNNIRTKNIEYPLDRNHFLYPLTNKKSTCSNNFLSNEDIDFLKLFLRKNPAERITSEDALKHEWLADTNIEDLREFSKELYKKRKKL

On to `C[C@@H]([C@H](CCCc1ccc(Cl)cc1)C(=O)N[C@H](C(=O)Nc1cccnc1)C(C)(C)C)N(O)C=O`, for which the result in experiment [1], in experiment [2], in experiment [3] and in experiment [4] was inactive.

Take `Oc1c(/C=N/n2cnnc2)sc2ccccc12`: the result in experiment [1], in experiment [2], in experiment [3] and in experiment [4] was inactive.

Turning to `COc1ccccc1C1CCN(C2CCC(NC(=O)/C=C/c3cc(F)cc(F)c3)CC2)CC1` (stereo not drawn), the growth inhibition in [5] is 15% (inactive); in [8], 91% (active). Further, the inhibition is 45% (inactive) in [6] and 0% (inactive) in [7]. The outcome in [1], in experiment [2], in experiment [3] and in [4] was inactive.

On to `O=C(Nc1cccc(-c2ccc(-c3nc4ccc(F)cc4[nH]3)cc2)c1)c1cccnc1`, for which the growth inhibition in [5] is 92% (active); in experiment [8], 101% (active). The results for the inhibition in [6] and in experiment [7] were 27% (inactive) and -4% (inactive), respectively. The result in [1], in experiment [2], in experiment [3] and in experiment [4] was inactive.

`C=C[C@H]1CN2CC[C@H]1C[C@H]2[C@H](O)c1ccnc2ccc(OC)cc12`: the growth inhibition in [5] was 99% (active) and 22% (inactive) and 79% (active); in experiment [8], 100% (active) and 97% (active) and 99% (active). Also, the inhibition in experiment [6] is 13% (inactive) and -12% (inactive) and -6% (inactive); in experiment [7], -4% (inactive) and -7% (inactive). Besides, the parasite load remaining in experiment [9] was 49.1% (inactive). Besides, in experiment [9], the viability was 193%. Further, the outcome in [1], in experiment [2], in experiment [3], in experiment [4], in [10] and in experiment [11] was inactive. The molecule was classed as inactive in experiment [12], in [13], in [14], in [15], in experiment [16] and in [17]. Moreover, the fold change in experiment [18] (stronger effect = lower value, cell number ratio, induced over uninduced) was 0.942 (inactive); in experiment [18] (measured here: relative caspase fold change +Dox/-Dox), 0.791. The cell count was determined as 9260 in experiment [18] (measured here: total cells with miR-34 induction, stronger effect = lower value) and 9830 in experiment [18] (measured here: total cells without miR-34 induction). The z-score is -0.0548 (inactive) in experiment [19] (MELAS cybrid survival, CellTiter-Glo 48 h, stronger effect = higher value); 1.17 in experiment [19] (Rieske KO mouse fibroblast survival, CellTiter-Glo 72 h); -0.735 (inactive) in experiment [22]. In addition, the remaining NAD in [20] was 10 nM (inactive). Moreover, in experiment [21], the luciferase signal is 140 AU (inactive).

As for `CC(C)Oc1ccc2c(c1)OC(c1ccccc1)(C(F)(F)F)NC2=O` (stereo not drawn), the values for the growth inhibition in experiment [5] and in experiment [8] were 98% (active) and 101% (active), respectively. The inhibition is -6% (inactive) in [6] and -2% (inactive) in experiment [7]. In addition, the result in experiment [1], in experiment [2], in experiment [3] and in [4] was inactive.

Turning to `Cc1sc2ccc(Cl)cc2c1S(=O)(=O)Nc1ccc2nccc(N3C[C@@H](C)N[C@@H](C)C3)c2c1`, the growth inhibition in experiment [5] and in [8] was 100% (active) each time. Also, the values for the inhibition in [6] and in [7] were 17% (inactive) and 0% (inactive), respectively. Further, the result in experiment [1], in [2], in experiment [3] and in [4] was inactive.

As to `C[C@H](Cc1ccc(C[C@@H](C)NCC(O)c2cc(Cl)c(N)c(Cl)c2)cc1)NCC(O)c1cc(Cl)c(N)c(Cl)c1` (stereo partly drawn), the figures for the growth inhibition in experiment [5] and in [8] were 50% (active) and 98% (active), respectively. In addition, the figures for the inhibition in [6] and in experiment [7] were 26% (inactive) and -3% (inactive), respectively. Moreover, the outcome in [1], in [2], in experiment [3] and in experiment [4] was inactive.

On to `O=C(Nc1cc(Cl)ccc1O)c1ccc(Oc2ccc(C(=O)Nc3cc(Cl)ccc3O)cc2)cc1`, for which the growth inhibition is 91% (active) in experiment [5] and 97% (active) in experiment [8]. The inhibition in [6] was 32% (inactive); in [7] it was -3% (inactive). In addition, the outcome in [1], in experiment [2], in experiment [3] and in experiment [4] was inactive.
